# Inconclusive results are not listed. Active and inactive are the calls of the source. The calls were made as follows: active = hit-call score of the fitted dose curve at least 0.9, where 1 is the maximum; inconclusive = response in the unintended direction; inactive = score below 0.9.
# How the values were obtained:
# [1] = target: human Protein Tyrosine Phosphatase Non-receptor Type 9 (PTPN9), PTPN9 (gene 5780) (UniProt P43378); assay: NVS_ENZ_hPTPN9: NovaScreen (NVS) Enzymatic Assay for human Protein Tyrosine Phosphatase Non-receptor Type 9 (PTPN9) (AID 2283209)
# In short: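 Sf9-expressed enzyme in a cell-free assay, fluorescence read 1.33 h after dosing with mobility-shift separation of substrate and product. Tested at 25 uM in duplicate, then up to 50 uM; signal loss versus DMSO.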
# PPP2CA (gene 5515) = PPP2CA (gene 5515) (UniProt P67775); assay: NVS_ENZ_hPPP2CA: NovaScreen (NVS) Enzymatic Assay for human Protein Phosphatase 2 Aatalytic subunit Alpha (PPP2CA) (AID 2283199)
# In short: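 Recombinant human PPP2CA with fluorescent substrate; product separated from substrate by electrophoretic mobility shift, read 1.33 h after dosing. Duplicate single-point at 25 uM, then singleton concentration-response up to 50 uM; loss of signal versus DMSO.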
# [2] = target: human Protein Tyrosine Phosphatase Non-receptor Type 1 (PTPN1), PTPN1 (gene 5770) (UniProt P18031); assay: NVS_ENZ_hPTPN1: NovaScreen (NVS) Enzymatic Assay for human Protein Tyrosine Phosphatase Non-receptor Type 1 (PTPN1) (AID 2283201)
# In short: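 Cell-free fluorogenic-substrate activity assay on recombinant enzyme, read 1.33 h after dosing by fluorescence and electrophoretic mobility shift; loss of signal vs DMSO baseline. Primary screen in duplicate at 25 uM, hits then run in concentration-response up to 50 uM.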
# [3] = target: Tyrosine-protein phosphatase non-receptor type 11 (Homo sapiens) (UniProt Q06124); assay: NVS_ENZ_hPTPN11: NovaScreen (NVS) Enzymatic Assay for human Protein Tyrosine Phosphatase Non-receptor Type 11 (PTPN11) (AID 2283202)
# In short: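 Recombinant human PTPN11 activity on a fluorescent substrate, with substrate/product separated by electrophoretic mobility shift; read 0.5 h after dosing, loss of signal vs DMSO. Duplicate 25 uM screen, then concentration-response up to 50 uM.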
# [4] = target: Tyrosine-protein phosphatase non-receptor type 12 (Homo sapiens) (UniProt Q05209); assay: NVS_ENZ_hPTPN12: NovaScreen (NVS) Enzymatic Assay for human Protein Tyrosine Phosphatase Non-receptor Type 12 (PTPN12) (AID 2283204)
# In short: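 Single-concentration duplicates (25 uM) preceded singleton concentration-response up to 50 uM for chemicals passing threshold. Cell-free recombinant PTPN12 activity was read 1.33 h after dosing via fluorescence after mobility-shift separation; loss of signal versus DMSO.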
# [5] = target: human Protein Tyrosine Phosphatase Receptor Type F (PTPRF), PTPRF (gene 5792) (UniProt P10586); assay: NVS_ENZ_hPTPRF: NovaScreen (NVS) Enzymatic Assay for human Protein Tyrosine Phosphatase Receptor Type F (PTPRF) (AID 2283213)
# In short: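 Cell-free fluorescence enzyme assay with recombinant protein and substrate; product separated by electrophoretic mobility shift. Read 1 h after dosing, single 25 uM duplicate screen, then concentration-response up to 50 uM; loss of signal vs DMSO.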
# [6] = target: human Protein Tyrosine Phosphatase Receptor Type M (PTPRM), PTPRM (gene 5797) (UniProt P28827); assay: NVS_ENZ_hPTPRM: NovaScreen (NVS) Enzymatic Assay for human Protein Tyrosine Phosphatase Receptor Type M (PTPRM) (AID 2283215)
# In short: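 Cell-free recombinant PTPRM with fluorogenic substrate; product separated from substrate by electrophoretic mobility shift and read by fluorescence, 1.33 h after dosing. Primary screen single concentration (25 uM) in duplicate; actives retested in concentration series; loss of signal versus DMSO.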
# [7] = target: human Raf-1 Proto-Oncogene, serine/threonine Kinase (RAF1), RAF1 (gene 5894) (UniProt P04049); assay: NVS_ENZ_hRAF1: NovaScreen (NVS) Enzymatic Assay for human Raf-1 Proto-Oncogene, serine/threonine Kinase (RAF1) (AID 2283216)
# In short: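 Cell-free recombinant kinase with specific fluorescent substrate, product separated by electrophoretic mobility shift; read 1 h after dosing. Primary screen at 25 uM in duplicate; hits then run in concentration-response up to 50 uM, fitted as loss of signal versus DMSO.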
# [8] = target: human Sirtuin 2 (SIRT2), SIRT2 (gene 22933) (UniProt Q8IXJ6); assay: NVS_ENZ_hSIRT2: NovaScreen (NVS) Enzymatic Assay for human Sirtuin 2 (SIRT2) (AID 2283217)
# In short: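 Cell-free recombinant human SIRT2, fluorescent substrate with product separated by electrophoretic mobility shift, 1 hr. Screened in duplicate at 25 uM; hits rerun singly in concentration-response up to 50 uM, relative to DMSO.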
# [9] = target: human Protein Phosphatase, Mg2+/Mn2+ Dependent 1A (PPM1A), PPM1A (gene 5494) (UniProt P35813); assay: NVS_ENZ_hPPM1A: NovaScreen (NVS) Enzymatic Assay for human Protein Phosphatase, Mg2+/Mn2+ Dependent 1A (PPM1A) (AID 2283198)
# In short: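 Cell-free recombinant PPM1A phosphatase assay with fluorescent substrate, read 1 h after dosing by electrophoretic mobility shift. Chemicals screened in duplicate at 25 uM, then in concentration-response up to 50 uM; loss of activity versus DMSO.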
# [10] = target: human Protein Tyrosine Phosphatase Non-receptor Type 6 (PTPN6), PTPN6 (gene 5777) (UniProt P29350); assay: NVS_ENZ_hPTPN6: NovaScreen (NVS) Enzymatic Assay for human Protein Tyrosine Phosphatase Non-receptor Type 6 (PTPN6) (AID 2283210)
# In short: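 Cell-free assay with recombinant PTPN6 expressed in SF9 cells, fluorescent substrate, product separated from substrate by electrophoretic mobility shift; read 1.33 hours after dosing. Primary screen in duplicate at 25 uM, actives retested in concentration series; DMSO baseline.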
# [11] = target: human Phosphatase and Tensin Homolog (PTEN), PTEN (gene 5728) (UniProt P60484); assay: NVS_ENZ_hPTEN: NovaScreen (NVS) Enzymatic Assay for human Phosphatase and Tensin Homolog (PTEN) (AID 2283203)
# In short: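 Cell-free recombinant human PTEN with fluorescent substrate; product separated by electrophoretic mobility shift and read by fluorescence 1 h after dosing. Primary screen in duplicate at 25 uM, actives followed in concentration series versus DMSO.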
# [12] = target: human Protein Tyrosine Phosphatase Non-receptor Type 2 (PTPN2), PTPN2 (gene 5771) (UniProt P17706); assay: NVS_ENZ_hPTPN2: NovaScreen (NVS) Enzymatic Assay for human Protein Tyrosine Phosphatase Non-receptor Type 2 (PTPN2) (AID 2283207)
# In short: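 Cell-free recombinant enzyme with fluorescent substrate, product separated by electrophoretic mobility shift; read 1 h after dosing. Primary screen single concentration (25 uM) in duplicate; actives followed in concentration series; loss of signal versus DMSO.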
# [13] = target: human Sirtuin 1 (SIRT1), SIRT1 (gene 23411) (UniProt Q96EB6); assay: NVS_ENZ_hSIRT1: NovaScreen (NVS) Enzymatic Assay for human Sirtuin 1 (SIRT1) (AID 2283219)
# In short: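 Cell-free recombinant SIRT1 with a fluorescent substrate; substrate and product separated by electrophoretic mobility shift and read by fluorescence intensity, 1 h after dosing. Primary screen at 25 uM in duplicate; hits re-run in concentration-response up to 50 uM, relative to DMSO.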
# [14] = target: Serine/threonine-protein phosphatase PP1-alpha catalytic subunit (Homo sapiens) (UniProt P62136); assay: NVS_ENZ_hPPP1CA: NovaScreen (NVS) Enzymatic Assay for human Protein Phosphatase 1 Aatalytic subunit Alpha (PPP1CA) (AID 2283200)
# In short: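 Recombinant enzyme activity read by fluorescence with electrophoretic mobility shift separating substrate from product, 1.33 h after dosing; loss of signal vs DMSO baseline. Primary screen in duplicate at 25 uM; actives retested in concentration-response up to 50 uM.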
# Chain of human Protein Tyrosine Phosphatase Non-receptor Type 2 (PTPN2), PTPN2 (gene 5771) (P17706 whole entry, looked up): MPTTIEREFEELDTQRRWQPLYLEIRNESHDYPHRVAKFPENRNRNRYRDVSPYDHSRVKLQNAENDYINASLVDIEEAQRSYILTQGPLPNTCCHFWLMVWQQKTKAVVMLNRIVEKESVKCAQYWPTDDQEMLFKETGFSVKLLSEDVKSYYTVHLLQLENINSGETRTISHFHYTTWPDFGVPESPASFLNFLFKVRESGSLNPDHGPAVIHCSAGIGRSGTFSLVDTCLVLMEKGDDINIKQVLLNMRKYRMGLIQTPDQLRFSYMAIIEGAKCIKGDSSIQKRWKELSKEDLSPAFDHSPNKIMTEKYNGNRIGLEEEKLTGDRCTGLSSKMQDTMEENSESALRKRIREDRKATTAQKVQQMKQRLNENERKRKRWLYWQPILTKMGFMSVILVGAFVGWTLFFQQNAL
# Chain of human Protein Tyrosine Phosphatase Non-receptor Type 6 (PTPN6), PTPN6 (gene 5777) (P29350 whole entry, looked up): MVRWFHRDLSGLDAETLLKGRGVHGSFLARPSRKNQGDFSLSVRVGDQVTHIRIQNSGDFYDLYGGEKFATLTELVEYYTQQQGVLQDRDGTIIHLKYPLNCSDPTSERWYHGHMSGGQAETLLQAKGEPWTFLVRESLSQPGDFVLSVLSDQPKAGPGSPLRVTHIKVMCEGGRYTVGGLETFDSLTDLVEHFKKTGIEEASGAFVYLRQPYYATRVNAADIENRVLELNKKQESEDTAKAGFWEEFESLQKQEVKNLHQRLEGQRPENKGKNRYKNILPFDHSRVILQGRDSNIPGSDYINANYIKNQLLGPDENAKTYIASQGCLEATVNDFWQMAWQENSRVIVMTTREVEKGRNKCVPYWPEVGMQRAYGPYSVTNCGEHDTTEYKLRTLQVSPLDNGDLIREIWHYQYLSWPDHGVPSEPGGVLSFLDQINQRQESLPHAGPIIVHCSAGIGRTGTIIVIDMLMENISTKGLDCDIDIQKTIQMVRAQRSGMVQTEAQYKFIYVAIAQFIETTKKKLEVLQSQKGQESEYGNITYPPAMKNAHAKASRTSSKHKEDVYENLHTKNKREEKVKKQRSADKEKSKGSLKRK
# Chain of human Protein Tyrosine Phosphatase Non-receptor Type 9 (PTPN9), PTPN9 (gene 5780) (P43378 whole entry, looked up): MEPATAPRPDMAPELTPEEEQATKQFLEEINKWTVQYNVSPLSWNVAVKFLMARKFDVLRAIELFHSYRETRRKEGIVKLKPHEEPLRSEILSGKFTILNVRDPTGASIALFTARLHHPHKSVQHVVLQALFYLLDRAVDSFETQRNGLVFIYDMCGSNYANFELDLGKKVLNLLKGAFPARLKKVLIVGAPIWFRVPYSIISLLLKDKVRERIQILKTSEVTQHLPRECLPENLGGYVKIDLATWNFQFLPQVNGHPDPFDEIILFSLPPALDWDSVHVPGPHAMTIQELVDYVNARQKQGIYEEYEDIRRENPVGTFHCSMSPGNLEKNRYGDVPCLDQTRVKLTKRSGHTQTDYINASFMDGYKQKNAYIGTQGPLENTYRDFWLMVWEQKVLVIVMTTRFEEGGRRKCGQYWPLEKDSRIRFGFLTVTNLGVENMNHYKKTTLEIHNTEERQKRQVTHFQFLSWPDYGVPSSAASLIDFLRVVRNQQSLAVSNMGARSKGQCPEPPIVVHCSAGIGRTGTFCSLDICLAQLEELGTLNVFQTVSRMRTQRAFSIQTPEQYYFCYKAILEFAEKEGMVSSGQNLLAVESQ
# Chain of PPP2CA (gene 5515) (P67775 whole entry, looked up): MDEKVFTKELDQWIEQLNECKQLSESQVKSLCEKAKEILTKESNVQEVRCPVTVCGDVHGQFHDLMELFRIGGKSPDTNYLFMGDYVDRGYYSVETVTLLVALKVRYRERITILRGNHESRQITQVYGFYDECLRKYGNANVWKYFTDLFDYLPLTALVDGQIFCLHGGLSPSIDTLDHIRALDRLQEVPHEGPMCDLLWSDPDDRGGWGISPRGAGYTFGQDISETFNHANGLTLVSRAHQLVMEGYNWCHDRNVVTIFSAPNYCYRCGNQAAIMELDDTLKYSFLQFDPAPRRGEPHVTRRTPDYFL
# Chain of human Protein Phosphatase, Mg2+/Mn2+ Dependent 1A (PPM1A), PPM1A (gene 5494) (P35813 whole entry, looked up): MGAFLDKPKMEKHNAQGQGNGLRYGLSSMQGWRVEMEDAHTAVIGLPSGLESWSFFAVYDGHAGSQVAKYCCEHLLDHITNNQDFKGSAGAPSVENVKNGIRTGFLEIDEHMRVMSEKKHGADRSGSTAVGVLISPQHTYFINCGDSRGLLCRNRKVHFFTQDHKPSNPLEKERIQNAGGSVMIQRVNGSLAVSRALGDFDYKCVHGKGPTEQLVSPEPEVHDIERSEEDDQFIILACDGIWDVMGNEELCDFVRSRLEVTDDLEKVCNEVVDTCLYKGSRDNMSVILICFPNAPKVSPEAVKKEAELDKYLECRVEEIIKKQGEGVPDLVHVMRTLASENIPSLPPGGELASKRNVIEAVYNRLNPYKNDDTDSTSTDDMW
# Chain of Serine/threonine-protein phosphatase PP1-alpha catalytic subunit (Homo sapiens) (P62136 whole entry, looked up): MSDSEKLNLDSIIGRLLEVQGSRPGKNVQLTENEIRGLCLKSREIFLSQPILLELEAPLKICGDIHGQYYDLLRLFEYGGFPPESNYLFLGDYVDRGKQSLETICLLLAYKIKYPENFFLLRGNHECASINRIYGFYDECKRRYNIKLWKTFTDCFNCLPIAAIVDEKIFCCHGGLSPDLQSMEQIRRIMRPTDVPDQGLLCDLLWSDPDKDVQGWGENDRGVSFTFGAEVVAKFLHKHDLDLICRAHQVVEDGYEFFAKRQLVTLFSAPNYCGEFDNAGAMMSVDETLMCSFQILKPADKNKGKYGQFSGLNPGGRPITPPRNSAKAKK
# Chain of human Protein Tyrosine Phosphatase Receptor Type M (PTPRM), PTPRM (gene 5797) (P28827 whole entry, looked up): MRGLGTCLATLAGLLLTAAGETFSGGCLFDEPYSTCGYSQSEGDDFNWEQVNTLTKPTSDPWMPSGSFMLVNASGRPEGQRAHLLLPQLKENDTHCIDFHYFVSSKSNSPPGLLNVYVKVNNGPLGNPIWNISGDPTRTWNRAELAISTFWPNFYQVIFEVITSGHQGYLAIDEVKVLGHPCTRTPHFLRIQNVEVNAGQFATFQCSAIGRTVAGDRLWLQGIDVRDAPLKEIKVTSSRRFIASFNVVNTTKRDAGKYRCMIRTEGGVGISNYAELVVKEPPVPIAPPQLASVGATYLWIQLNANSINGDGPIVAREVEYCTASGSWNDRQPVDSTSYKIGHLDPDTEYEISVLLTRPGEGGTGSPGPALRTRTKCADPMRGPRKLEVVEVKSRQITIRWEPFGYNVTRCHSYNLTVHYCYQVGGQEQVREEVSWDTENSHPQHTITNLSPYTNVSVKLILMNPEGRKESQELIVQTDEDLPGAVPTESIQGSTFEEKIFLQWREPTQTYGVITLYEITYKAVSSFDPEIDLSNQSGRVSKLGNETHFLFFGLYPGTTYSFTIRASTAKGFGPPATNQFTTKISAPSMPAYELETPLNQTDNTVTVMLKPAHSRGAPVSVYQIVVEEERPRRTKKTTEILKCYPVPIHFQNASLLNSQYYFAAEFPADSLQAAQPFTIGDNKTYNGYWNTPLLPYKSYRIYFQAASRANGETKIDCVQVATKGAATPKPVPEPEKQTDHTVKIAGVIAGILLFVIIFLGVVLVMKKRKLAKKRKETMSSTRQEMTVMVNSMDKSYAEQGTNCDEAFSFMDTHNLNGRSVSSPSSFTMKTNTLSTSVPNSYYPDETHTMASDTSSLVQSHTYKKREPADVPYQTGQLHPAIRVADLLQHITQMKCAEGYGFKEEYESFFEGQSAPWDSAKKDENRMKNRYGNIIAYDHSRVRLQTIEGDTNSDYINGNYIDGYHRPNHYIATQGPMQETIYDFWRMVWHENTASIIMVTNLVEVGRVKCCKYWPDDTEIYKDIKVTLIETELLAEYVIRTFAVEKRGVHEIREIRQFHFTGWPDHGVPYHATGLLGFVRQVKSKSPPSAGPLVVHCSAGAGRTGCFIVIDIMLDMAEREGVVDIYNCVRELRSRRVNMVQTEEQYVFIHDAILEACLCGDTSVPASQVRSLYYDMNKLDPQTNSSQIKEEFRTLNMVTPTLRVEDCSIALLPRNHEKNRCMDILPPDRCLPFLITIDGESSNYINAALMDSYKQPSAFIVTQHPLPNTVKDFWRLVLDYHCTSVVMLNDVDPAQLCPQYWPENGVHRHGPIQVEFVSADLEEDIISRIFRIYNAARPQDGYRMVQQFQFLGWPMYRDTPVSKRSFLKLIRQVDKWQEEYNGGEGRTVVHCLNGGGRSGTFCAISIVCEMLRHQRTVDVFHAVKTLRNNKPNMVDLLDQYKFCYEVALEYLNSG
# Chain of human Sirtuin 1 (SIRT1), SIRT1 (gene 23411) (Q96EB6 whole entry, looked up): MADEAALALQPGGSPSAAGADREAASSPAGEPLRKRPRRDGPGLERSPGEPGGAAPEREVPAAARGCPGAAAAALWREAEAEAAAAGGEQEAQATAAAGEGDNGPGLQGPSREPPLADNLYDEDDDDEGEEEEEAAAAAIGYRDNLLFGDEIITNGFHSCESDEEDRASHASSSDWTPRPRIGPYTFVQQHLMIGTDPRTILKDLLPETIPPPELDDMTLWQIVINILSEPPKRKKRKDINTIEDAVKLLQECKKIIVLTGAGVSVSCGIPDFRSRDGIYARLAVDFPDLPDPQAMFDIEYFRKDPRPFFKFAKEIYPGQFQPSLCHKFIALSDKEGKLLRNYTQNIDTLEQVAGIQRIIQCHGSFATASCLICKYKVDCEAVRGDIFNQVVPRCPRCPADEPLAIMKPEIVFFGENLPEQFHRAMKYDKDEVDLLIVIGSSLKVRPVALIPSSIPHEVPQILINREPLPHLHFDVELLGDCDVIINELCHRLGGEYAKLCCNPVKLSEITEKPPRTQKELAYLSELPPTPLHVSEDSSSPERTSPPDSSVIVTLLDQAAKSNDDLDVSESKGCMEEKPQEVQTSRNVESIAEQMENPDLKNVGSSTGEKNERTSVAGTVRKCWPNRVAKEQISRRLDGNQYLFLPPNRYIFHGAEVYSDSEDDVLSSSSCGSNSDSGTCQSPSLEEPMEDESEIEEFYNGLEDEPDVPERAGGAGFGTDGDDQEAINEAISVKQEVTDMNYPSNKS
smiles,measurement,setting,value
CN(C)c1ccc(C(=O)c2ccc(N(C)C)cc2)cc1,AC50,[1],41.7 µM (active)
CCN(CC)N=O,outcome,PPP2CA (gene 5515),inactive
same,outcome,[2],inactive
same,outcome,[3],inactive
same,outcome,[4],inactive
same,outcome,[1],inactive
same,outcome,[5],inactive
same,outcome,[6],inactive
same,outcome,[7],inactive
same,outcome,[8],inactive
CCOc1cccc(C2(N3CCN(c4ccccc4)CC3)CCC(C)CC2)c1 (stereo not drawn),outcome,[9],inactive
CCC(C)c1ccc(O)cc1 (stereo not drawn),outcome,[10],inactive
CCCCCOC(=O)c1ccccc1C(=O)OCCCCC,outcome,[1],inactive
ClC1=C(Cl)[C@]2(Cl)[C@H]3[C@H]([C@@H]4C=C[C@H]3C4)[C@@]1(Cl)C2(Cl)Cl,outcome,[1],inactive
CCN(CC)CCO,outcome,[1],inactive
Clc1ccc(C(c2ccc(Cl)cc2)C(Cl)Cl)cc1,outcome,[10],inactive
Cn1cc(-c2ccccc2)c(=O)c(-c2cccc(C(F)(F)F)c2)c1,outcome,[11],inactive
same,AC50,[12],0.115 µM (active)
c1ccc2c(c1)oc1ccccc12,outcome,[12],inactive
same,outcome,[10],inactive
same,outcome,[6],inactive
Clc1ccc(C(c2ccc(Cl)cc2)C(Cl)(Cl)Cl)cc1,outcome,[12],inactive
same,outcome,[1],inactive
same,outcome,[10],inactive
same,AC50,[13],25 µM (active)
CCCCOC(=O)c1ccccc1C(=O)OCc1ccccc1,outcome,[9],inactive
Nc1ccc([N+](=O)[O-])cc1,outcome,PPP2CA (gene 5515),inactive
same,outcome,[14],inactive
Nc1ccc(Oc2ccc(N)cc2)cc1,outcome,[1],inactive
same,AC50,[10],17 µM (active)
Clc1ccc(Cl)c(Cl)c1,outcome,PPP2CA (gene 5515),inactive
same,outcome,[13],inactive
N#CC(Br)(Br)C(N)=O,outcome,[14],inactive
